According to publication PMC10726135, “HNF4α isoforms regulate the circadian balance between carbohydrate and lipid metabolism in the liver”:
Over roughly 18,000 sequences, “log2 normalized intensity” has its median near 0.39; the highest 2% begin near 6.6. The sample as a whole holds a higher share of the highest values than the screen did.

Biological target: T1, HNF4alpha2 (COS-7 nuclear extract) (Homo sapiens, UniProt P41235 1-474)
T1 sequence: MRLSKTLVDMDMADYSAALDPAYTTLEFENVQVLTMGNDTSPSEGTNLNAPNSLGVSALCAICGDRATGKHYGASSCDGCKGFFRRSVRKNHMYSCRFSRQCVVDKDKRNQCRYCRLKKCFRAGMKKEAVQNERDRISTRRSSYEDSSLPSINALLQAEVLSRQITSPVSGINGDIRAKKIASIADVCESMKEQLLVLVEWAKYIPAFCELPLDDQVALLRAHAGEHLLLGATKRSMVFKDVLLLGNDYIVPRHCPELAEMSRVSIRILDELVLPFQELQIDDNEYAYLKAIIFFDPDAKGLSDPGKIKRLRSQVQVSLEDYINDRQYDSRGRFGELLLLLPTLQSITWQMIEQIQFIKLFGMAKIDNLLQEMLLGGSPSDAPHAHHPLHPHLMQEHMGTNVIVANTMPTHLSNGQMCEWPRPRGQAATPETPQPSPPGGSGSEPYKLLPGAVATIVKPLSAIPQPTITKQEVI
Test: protein-binding microarray; COS-7 nuclear extract on double-stranded Agilent 4x180k PBM; binding buffer, salt, pH and temperature not given in the material; high values mean tight binding
Settings: chain copies: 2; label: 3' end of strand 1 on the slide; dsDNA, one strand shown
In short: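 Nuclear extracts came from COS-7 cells transiently transfected by CaPO4 with a human HNF4α isoform expression vector. They were applied to a custom Agilent SurePrint G3 4x180k array of ~60-nt oligonucleotides, made double-stranded, with ~44,000 test sequences spotted in quadruplicate. Bound HNF4α was imaged at 2-µm resolution on an Agilent G2565CA scanner. Binding signal was taken as background-corrected, normalized gProcessedSignal from Agilent software.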

Sequence	binding signal [log2 normalized intensity]
TGTCTCTGGTCAGGGAGGGCTTTAGAATGTGCCTAGGGAGATTAGAGTATCGGTCGA	1.01
CAAAGCATAGCAAGAGTGACCTTTGCTCCAGCCTAGGGAGATTAGAGTATCGGTCGA	8.97
AGGGGCTGCTGGGAGTTGTAGTTTTTTGGGGCCTAGGGAGATTAGAGTATCGGTCGA	1.54
CTCTAACCACTTTGAAATAGTGACCTCTGCGCCTAGGGAGATTAGAGTATCGGTCGA	4.36
CTTTTGGTATGCAAGGCATGGTGCTTCGCAGCCTAGGGAGATTAGAGTATCGGTCGA	1.26
CTATCATTATCTCTCACTGCAGAAACTCTGGCCTAGGGAGATTAGAGTATCGGTCGA	1.35
GGGCAGCAAACCTACCTGAACTTTGCCCCAGCCTAGGGAGATTAGAGTATCGGTCGA	7.99
AACTTCTTCCAATGAAAGGTTAACCTGCTGGCCTAGGGAGATTAGAGTATCGGTCGA	1.36
GGGCAAATCTGAGGTCAAAGCTGTCAGAGAGCCTAGGGAGATTAGAGTATCGGTCGA	-0.198
TTTGGACTTTGGACTTGGGACTTTCGAGTTGCCTAGGGAGATTAGAGTATCGGTCGA	7.8
GGACTTTGGGCTGTGTTTTGCCCCTGCAGAGCCTAGGGAGATTAGAGTATCGGTCGA	3.66
TTAACAAGCATTTTGTTCCCATTGATCATTGCCTAGGGAGATTAGAGTATCGGTCGA	1.23
ATTCTTTGCCATGACCTTTGAAGCCCAGAAGCCTAGGGAGATTAGAGTATCGGTCGA	4.66
TGGGGTATCAGGTGGTGATGGTGGGAGGGAGCCTAGGGAGATTAGAGTATCGGTCGA	0.113
ATCTCAGCTCACTGTAACCTTTGCCCCCCTGCCTAGGGAGATTAGAGTATCGGTCGA	8.75
ATTTCTAGGTTTGATCTTTGCCCTACAATTGCCTAGGGAGATTAGAGTATCGGTCGA	5.51
GCCCTCCCCCAGAGAGAACAGTCCTACAAAGCCTAGGGAGATTAGAGTATCGGTCGA	2.08
TGTAGGTAAGCACAAAGTACAGCTTTTTGTGCCTAGGGAGATTAGAGTATCGGTCGA	1.13
TTTCCCTGGTCGACCTCCCCGTCACCCTCCGCCTAGGGAGATTAGAGTATCGGTCGA	4.15
GAATTTGGACTTTGCACTAAAAGCCATGAGGCCTAGGGAGATTAGAGTATCGGTCGA	5.86
GACCAGTCTGCCTGACTCCAGAGTCCAAACGCCTAGGGAGATTAGAGTATCGGTCGA	2.77
CTCTAGGGTAGATAAGGATGGATCAAAGGAGCCTAGGGAGATTAGAGTATCGGTCGA	-0.461

Sequence	binding signal [log2 normalized intensity]
CCCCACCCCCACTGCCTGACCCCAAGTAATGCCTAGGGAGATTAGAGTATCGGTCGA	6.98
ATGACCCAAACTTCACAAAAATGAGTGCAAGCCTAGGGAGATTAGAGTATCGGTCGA	-0.838
TGCTTATCAGTGTACCTGTCCCTACTCAATGCCTAGGGAGATTAGAGTATCGGTCGA	0.371
ATGCCCCATGGTAAGAACTACAGTTGACCTGCCTAGGGAGATTAGAGTATCGGTCGA	4.18
CAAATGAATAATCCCCTCCTGGACTTTGGTGCCTAGGGAGATTAGAGTATCGGTCGA	4.73
AAGAAATAAAAACAGCTGGGTTCCAAAAGGGCCTAGGGAGATTAGAGTATCGGTCGA	0.155
GCTGTCTACTCTGGGGGTCAGCAATGGTAAGCCTAGGGAGATTAGAGTATCGGTCGA	1.8
ATGAAGATATATTCCTTCAGGAAGGCCTGTGCCTAGGGAGATTAGAGTATCGGTCGA	0.708
TTTGGCCCCCAGAGCCCCGTGTCTCCCTACGCCTAGGGAGATTAGAGTATCGGTCGA	4.6
CCTAAATCTAAGCTGGACTTTGAACTTCATGCCTAGGGAGATTAGAGTATCGGTCGA	8.99
GGAATGAGCAGGAACCTTGTGGTGGTGAAAGCCTAGGGAGATTAGAGTATCGGTCGA	1.01
ATTCCTATCGCCCTTCTGTCAAGTCCAAAGGCCTAGGGAGATTAGAGTATCGGTCGA	-0.648
GTTGAGGAGTTTGTACTTTATCCTACAAGGGCCTAGGGAGATTAGAGTATCGGTCGA	2.25
ACAGCACTGACCTTTGAGAGTCAACACTGAGCCTAGGGAGATTAGAGTATCGGTCGA	2.58
AAAGGCGTTTGCTCCCATCCCCCCAAAGGCGCCTAGGGAGATTAGAGTATCGGTCGA	4.99
TATGTGATCAGATGTGGACAATCATTGTGCGCCTAGGGAGATTAGAGTATCGGTCGA	1.53
TAAGGAGCTGAGTCATAGTGGACTTTGCCTGCCTAGGGAGATTAGAGTATCGGTCGA	6.9
TTCCTCCCTTGGAATGTGACCTTAGACCCCGCCTAGGGAGATTAGAGTATCGGTCGA	8.18
GGTATGTTTGTGATATTGTGAAATATATATGCCTAGGGAGATTAGAGTATCGGTCGA	2.03
TCTGCAAACACCCCTCCCCCACACAGACAAGCCTAGGGAGATTAGAGTATCGGTCGA	5.01
TTCCCTAAGATTCTGGTCAAAGGTCAATGAGCCTAGGGAGATTAGAGTATCGGTCGA	7.36
TCTTTCAGTGTTGACCTTTGAACATTTCTTGCCTAGGGAGATTAGAGTATCGGTCGA	8.04

Sequence	binding signal [log2 normalized intensity]
CCCCATGATGATAGCAAACACGATTGGATGGCCTAGGGAGATTAGAGTATCGGTCGA	0.412
ATGTTAGTCTTGAGTCCCAAAGTCCAAAGGGCCTAGGGAGATTAGAGTATCGGTCGA	5.42
TTCCTGAAGATCGCAGACTTTGGACTCTGCGCCTAGGGAGATTAGAGTATCGGTCGA	7.83
GTCTAGATGCTGGGCAGCTTGTGTGCGTTTGCCTAGGGAGATTAGAGTATCGGTCGA	1.56
TTTGGAATTGTGTCACTCCCCAGGAATGTGGCCTAGGGAGATTAGAGTATCGGTCGA	1.89
TGTCTCCAGAAATCAACCTTTGATCGTTTGGCCTAGGGAGATTAGAGTATCGGTCGA	5.83
CCCGGCAGCCCTGCTCCCCGCCTTGGCCTCGCCTAGGGAGATTAGAGTATCGGTCGA	1.56
TTCTCCAGGAAGTTCAGGCCTCGGCTTCATGCCTAGGGAGATTAGAGTATCGGTCGA	-0.98
GAGTTGGGGACAAAGTTCAAGGTCCAGCCTGCCTAGGGAGATTAGAGTATCGGTCGA	5.28
GGGTGGTGGTTACCGGCAGAGGCTGCAGAGGCCTAGGGAGATTAGAGTATCGGTCGA	0.249
AGGTACTAAGAGATTTGAATATGTACATGGGCCTAGGGAGATTAGAGTATCGGTCGA	1.38
CCTAAAATTGACCTTTGATCACTCATGGGCGCCTAGGGAGATTAGAGTATCGGTCGA	8.21
TAACAGGATTTTTGCTGAAGACAGGCCAGGGCCTAGGGAGATTAGAGTATCGGTCGA	-0.417
AAAGCTGGCTGGCGGCTAGTGTACAGGTGAGCCTAGGGAGATTAGAGTATCGGTCGA	1.06
ATCAAGGATTTTTTCTTGGACTTTGGTCATGCCTAGGGAGATTAGAGTATCGGTCGA	8.1
AACTAGCAACTTGGACCTTGATAGGAGTTAGCCTAGGGAGATTAGAGTATCGGTCGA	2.88
TACACCTGGGGGCTTCCCAACTCCATTATCGCCTAGGGAGATTAGAGTATCGGTCGA	-0.261
GCATTCCACCAAATCTTACCTAAGGAAGTTGCCTAGGGAGATTAGAGTATCGGTCGA	-0.954
CCCACGTACATTGCACCCTCCAGGAGCCCCGCCTAGGGAGATTAGAGTATCGGTCGA	2.07
TCATCCGCATCTGAAGATAAGAGAAGTTGCGCCTAGGGAGATTAGAGTATCGGTCGA	-0.83
GTCACCACCTTTTTTGGCCTTTACCCCTTGGCCTAGGGAGATTAGAGTATCGGTCGA	4.8
GTAGTGGGGAGGGCATGGACTTTGGAATTAGCCTAGGGAGATTAGAGTATCGGTCGA	7.37

Sequence	binding signal [log2 normalized intensity]
AGTCTAACTTTGGACTTTTATGTTAAGATCGCCTAGGGAGATTAGAGTATCGGTCGA	2.25
AGAAGGAAAAGGCCTGACCTTTGCCCTCTGGCCTAGGGAGATTAGAGTATCGGTCGA	10.1
ACTGCCTGACCCCAAGTAATAGCCGTTTCTGCCTAGGGAGATTAGAGTATCGGTCGA	1.07
GAGGCCAGTTTGACCTTTGCATTCTTACCCGCCTAGGGAGATTAGAGTATCGGTCGA	5.97
ACCGGCAGAGAGAAGCCACTGCGACCTTTGGCCTAGGGAGATTAGAGTATCGGTCGA	4.92
TTCATCCCCACCCCCACTGCCTGACCCCAAGCCTAGGGAGATTAGAGTATCGGTCGA	7.59
GATGTTTAGCTATCAGTGTTGACCTCTGGAGCCTAGGGAGATTAGAGTATCGGTCGA	5.32
GGCGCCGCTCTGAGTGACCTTTCACCCGCGGCCTAGGGAGATTAGAGTATCGGTCGA	6.81
GCTAGGTGGCGGGCTGGCTCAGGACAGGTGGCCTAGGGAGATTAGAGTATCGGTCGA	0.0816
TTTGCAACCTTTGATAACCTACAACCTTCTGCCTAGGGAGATTAGAGTATCGGTCGA	0.304
GAGAGTTTTCCTTGGCTGTGCTGCCCTTTGGCCTAGGGAGATTAGAGTATCGGTCGA	3.6
ACCCCACGGAGCTGCCTCACATGAGCTAGAGCCTAGGGAGATTAGAGTATCGGTCGA	-0.873
GATAAAGCAGGTTGTACCTTGACCCAAGAAGCCTAGGGAGATTAGAGTATCGGTCGA	4.88
AAGGGTCAAGGGTCATTTGTTTTTACAGACGCCTAGGGAGATTAGAGTATCGGTCGA	6.27
ATTTTCCCACTTGTATGTCCAAGGGTCACTGCCTAGGGAGATTAGAGTATCGGTCGA	4.44
CCTCCTCTCTGGGTCAAAGGTCATCGCACCGCCTAGGGAGATTAGAGTATCGGTCGA	7.54
TTCAAAGGACAGACTTTGGACCTGGCCCTCGCCTAGGGAGATTAGAGTATCGGTCGA	5.66
TTAGCTTCCTCCCTTGGAATGTGACCTTAGGCCTAGGGAGATTAGAGTATCGGTCGA	4.12
GGCCCATTTTCCCATGGTCTGTAGAAGGCGGCCTAGGGAGATTAGAGTATCGGTCGA	0.306
GTGAGGCATCTGGACCATTGCTGACCTTGCGCCTAGGGAGATTAGAGTATCGGTCGA	3.01
